Measured values from the supplement of paper PMC12669032.
A number with no mark means an inactive call.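 How the source made its calls: active = AUC reduced over 20% with Padj below 0.05 in at least 2 of 3 replicates; inactive = otherwise.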

Legend:
Assay in all cases: growth AUC relative to DMSO control (median of replicates) (fraction); higher = more growth (less inhibition), active = hit call of the paper
Settings in all cases: 20 µM; 24 h
Coprococcus comes = system: Coprococcus comes
Summary of the method: (§1)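 Starting at OD600 0.05, gut bacterial monocultures in mGAM were grown anaerobically at 37 °C with 20 µM compound (1% DMSO) under pierced gas-permeable seals. OD600 was read every hour for 24 h, and the lowest OD of each curve was set to 0. Area under the growth curve was normalised to the plate median of solvent-only wells, or to row and column medians on the industrial chemical plate, and the median of three biological replicates grown on separate days is given.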

Escherichia coli ED1a = system: Escherichia coli ED1a
Summary of the method: as §1

Escherichia coli IAI1 = system: Escherichia coli IAI1
Summary of the method: as §1

Eubacterium rectale = system: Eubacterium rectale
Summary of the method: as §1

[1] = system: Fusobacterium nucleatum subsp. animalis
Summary of the method: as §1

Lactobacillus gasseri = system: Lactobacillus gasseri
Summary of the method: as §1

Lactobacillus paracasei = system: Lactobacillus paracasei
Summary of the method: as §1

Odoribacter splanchnicus = system: Odoribacter splanchnicus
Summary of the method: as §1

[2] = system: Parabacteroides distasonis
Summary of the method: as §1

Parabacteroides merdae = system: Parabacteroides merdae
Summary of the method: as §1

SMILES	growth AUC (Coprococcus comes)	growth AUC (Escherichia coli ED1a)	growth AUC (Escherichia coli IAI1)	growth AUC (Eubacterium rectale)	growth AUC [1]	growth AUC (Lactobacillus gasseri)	growth AUC (Lactobacillus paracasei)	growth AUC (Odoribacter splanchnicus)	growth AUC [2]	growth AUC (Parabacteroides merdae)
C[n+]1ccc(-c2cc[n+](C)cc2)cc1.O.[Cl-].[Cl-]	0.98	1.03	0.991	0.963	0.937	1.05	1.01	0.873	0.997	0.954
O=C1CCc2cccc3c2N1CC3	1.03	1	0.966	1.06	1.08	0.889	0.983	1.04	1.03	0.971
CCCOc1nn(C(=O)[N-]S(=O)(=O)c2ccccc2C(=O)OC)c(=O)n1C.[Na+]	0.988	0.994	1.02	1.08	1.12	0.968	0.977	1.1	1.02	0.999
CCOP(=S)(OCC)SCS(=O)CC (stereo not given)	1.03	0.996	1.01	0.995	1.04	0.95	0.95	1.06	1.09	0.998
COC(=O)Nc1cccc(OC(=O)Nc2cccc(C)c2)c1	1.03	1	0.966	1	0.944	0.933	0.987	1.05	0.976	0.968
CON(C)C(=O)Nc1ccc(Cl)cc1	1.02	1.01	1	0.999	0.96	1.04	0.97	0.998	1.02	1.02
CCOC(=O)CC(SP(=S)(OC)OC)C(=O)OCC (stereo not given)	0.984	0.975	1.02	1.07	0.977	0.917	1.13	1.07	0.959	1.01
CC(C)(C)c1cc([N+](=O)[O-])cc([N+](=O)[O-])c1O	0.859	0.93	0.923	0.908	0.638	0.852	0.859	0.722	0.83	0.942
O=c1ccc(=O)[nH][nH]1	0.996	0.973	0.976	1.06	0.877	0.957	1.11	1.08	1.01	0.99
CCCN(CCOc1c(Cl)cc(Cl)cc1Cl)C(=O)n1ccnc1	0.487 (active)	1.01	1.01	0.591 (active)	1	1.11	1.17	0.94	0.871	0.843
FC(F)C(F)(F)OCC(Cn1cncn1)c1ccc(Cl)cc1Cl (stereo not given)	0.979	0.972	0.966	0.804	1.02	0.912	0.841	0.981	0.951	0.932
Cc1ccccc1CO[C@@H]1C[C@@]2(C(C)C)CC[C@]1(C)O2 (mixture of isomers)	1	1.02	0.961	1.14	1.02	0.96	1.01	1.04	0.887	1
Cc1cc(Cl)ccc1OCC(=O)O.O.[Na]	1	1.01	1	1.15	1.07	0.864	0.994	1.03	0.95	1.04
O=C(O)C(F)(F)C(F)(F)C(F)(F)C(F)(F)C(F)(F)C(F)(F)F	1	0.998	1	1.01	0.955	1.03	1.01	1	1.08	1.03
CCOP(=S)(OCC)SCSP(=S)(OCC)OCC	0.997	0.983	1.01	0.954	1.04	0.988	1.07	1.01	1	0.997
COc1ccc(/C(=C/C(=O)N2CCOCC2)c2ccc(Cl)cc2)cc1OC	0.985	1.01	1.02	1.12	1.06	0.961	1.06	0.823	0.993	0.993
CON(C)C(=O)Nc1ccc(Br)cc1	1.05	1.02	1	1.02	1.07	1.15	1.02	1.01	0.983	1.01
[CH3][Hg][Cl]	0.816	1.04	1.06	0.872	0.956	0.99	1.04	0.684 (active)	0.918	0.892
C[C@@H](Oc1ccc(Oc2ccc(C(F)(F)F)cn2)cc1)C(=O)O	1.03	1	1	1.06	1.06	0.867	1.02	1.03	1.01	1.07
CCOc1cc(OP(=S)(OC)OC)nc(CC)n1	0.984	1	1.01	1.04	1.04	0.996	1.05	0.987	0.951	0.979
NCP(=O)(O)O	1.02	1.02	1.04	1.01	0.965	1.09	1.02	1.02	1.04	1.02
Clc1c(Cl)c(Cl)c(Cl)c(Cl)c1Cl	1	1.01	1.01	1.02	0.98	1.07	0.936	1.03	1.03	1.03
CCNc1nc(NC(C)C)nc(OC)n1	1.02	1	0.999	1.05	1.05	0.911	0.969	1.01	0.922	0.982
O=P(OCCCl)(OCCCl)OCCCl	0.916	0.98	0.963	0.89	0.88	0.98	1.09	0.868	0.989	0.921
CCc1ccc(C(=O)NN(C(=O)c2cc(C)cc(C)c2)C(C)(C)C)cc1	0.987	1.01	0.999	0.937	0.882	0.98	1.04	0.926	1.03	0.945
CCC1(C(=O)NC(C)c2ccc(Cl)cc2)C(C)C1(Cl)Cl (stereo not given)	0.97	0.964	1	1	0.886	0.871	0.955	0.851	0.641 (active)	0.91
CP(=O)(O)CCC(N)C(=O)[O-].[NH4+] (stereo not given)	1.06	1.02	1.02	1.08	1.17	0.944	1.08	1.02	1.1	1.03
CCNc1nc(NC(C)(C)C)nc(SC)n1	0.969	0.987	0.986	0.956	1.06	1.1	1.08	0.876	0.936	0.947
